Pf growth 96h = Primary qHTS for delayed death inhibitors of the malarial parasite plastid, 96 hour incubation. P. falciparum luciferase reporter growth, 96 h. Potency, µM (top dose mostly 28.7 µM), for inactives: at the top dose activity change, negative = inhibition, most hits filed as inhibitors. 320,000 tested, 6.9% active. AID 504834, 2011; note: % is set by controls: 0 for no effect and ±100 for the full control effect
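Parasite growth measured via integrated firefly luciferase reporter in P. falciparum. Infected erythrocytes at 2% hematocrit, 0.05% parasitemia final were treated 96 hours at 37 C under 5% CO2, and luminescence was read.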
VACV mCherry inh = qHTS for Stage-Specific Inhibitors of Vaccinia Orthopoxvirus: mCherry Reporter Primary qHTS; Potency, µM (highest dose often 36.5 µM), for the others: at the top dose activity change, negative = inhibition, usual class: inhibitors; 310,000 tested, 0.63% active; Vaccinia virus mCherry reporter infection, fluorescence; calls by dose curve; tested in A549 cells; note: % is set by controls: 0 for no effect and ±100 for the full control effect; nearly all actives have a fitted effect of over 35% in size
NS1 function inh = qHTS Assay for Inhibitors of Influenza NS1 Protein Function; Potency, µM (highest dose often 46.1 µM), without a hit: at the top dose activity, positive = more growth; 270,000 tested, 0.4% active; AID 2326, 2010; calls by dose curve; note: actives are rising curves; nearly all actives have a fitted effect of over 50% in size
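Read-out: OD600 growth recovery of NS1-expressing budding yeast. Cells grown overnight at 30C in -URA glucose medium, washed, resuspended and diluted 1:100 in 2% galactose assay medium, pH 6.0. Same strain lacking NS1 served as positive control.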
Pf growth 48h = Primary qHTS for delayed death inhibitors of the malarial parasite plastid, 48 hour incubation | AID 504832, 2011 | P. falciparum luciferase growth in erythrocytes, 48 h | Potency, µM (top dose mostly 28.7 µM), for the others: at the top dose activity change, negative = inhibition, hits mostly inhibitors | 310,000 tested, 5.9% active; note: % is set by controls: 0 for no effect and ±100 for the full control effect
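Luciferase-expressing parasites in RBCs, 2% Hct / 0.1% parasitemia final; RPMI 1640 + 0.5% Albumax; 37 C, 5% CO2, one generation; luminescence read-out, lower signal = inhibition.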
Vaccinia Venus = qHTS for Stage-Specific Inhibitors of Vaccinia Orthopoxvirus: Venus Reporter Primary qHTS. Potency, µM (doses to about 36.5 µM), for the others: top-dose activity change, negative = inhibition, usual class: inhibitors. 330,000 tested, 0.46% active. AID 720580, 2013. Vaccinia virus Venus reporter expression, fluorescence; calls by dose curve; tested in A549 cells; note: % is set by controls: 0 for no effect and ±100 for the full control effect; nearly all actives have a fitted effect of over 30% in size
HCV inh = qHTS Assay for Inhibitors of Hepatitis C Virus (HCV); 340,000 tested, 3.4% active; Huh7.5.1 HCVcc-Cre infection, luciferase reporter, 44 h; Potency, µM (top dose mostly 41.8 µM), for inactives: at the top dose activity change, negative = inhibition, hits mostly inhibitors; note: % is set by controls: 0 for no effect and ±100 for the full control effect
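A cell-based infection assay in which seeded cells (1,000 per well) receive test compound after 4 h, are inoculated with HCVcc-Cre at approximately 0.5 moi, and are incubated 44 h before luminescence detection.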
Starred values were filed as active, the others as inactive; i = inactive; ? = inconclusive; nt = no result given. In the library only some 11% were active in any assay of this set; here they are far more common. Unless noted, calls come from the whole dose curve; as a rule, active = well fitted inhibition curve with a large enough effect; inconclusive = small, poorly fitted or top-dose-only effect, or another doubt; inactive = no such curve, though single readings can be large or run the other way. Potency is the fitted concentration of half-maximal effect.

SMILES	Pf growth 96h	VACV mCherry inh	NS1 function inh	Pf growth 48h	Vaccinia Venus	HCV inh
COc1ccc(CCNC(=S)NCCc2ccc(OC)c(OC)c2)cc1OC	13.1µM*	i	0.1%	6.57µM*	-13.1%	?
COc1ccccc1NS(=O)(=O)c1cc(C(=O)NCC(c2ccc(F)cc2)N2CCOCC2)ccc1C (stereo not drawn)	?	-20.8%	nt	11.7µM*	-19.8%	-6.8%
O=C(Nc1ccc(NC(=O)c2ccc(Cl)c(S(=O)(=O)N3CCOCC3)c2)cc1)c1ccccc1	-1.2%	-13.7%	-7.4%	5.0%	-19.7%	?
COc1cccc(NC(=O)c2nnn(CCc3ccccc3)c2N)c1	-1.8%	-14.2%	-9.3%	nt	-7.0%	-27.3%
COc1cccc(OCc2cc(C(=O)N(C)C3CCOCC3)no2)c1	-26.1%	-13.2%	-1.1%	28.6%	-3.0%	-1.4%
Cc1ccc(C(=O)NCC(=O)OCc2c(F)cccc2Cl)s1	nt	-15.9%	nt	nt	-5.4%	16.3%
CCc1cccc(NC(=O)CSc2ncc3c(n2)-c2ccc(Cl)cc2N(Cc2ccccc2)S3(=O)=O)c1	nt	-25.5%	nt	nt	-17.7%	nt
COc1cc(/C=N/n2cc(-c3ccccc3)[nH]c2=S)cc(OC)c1O	?	nt	2.6%	11.7µM*	nt	1.6%
Cc1ccc(-c2noc(-c3cc4ccccc4oc3=O)n2)cc1	139.9%	nt	-6.3%	4.7%	-11.1%	19.0%
COc1ccc(C(=O)Nc2ccc3c(c2)C(=O)N(C)C3=O)cc1OC	-0.9%	-6.4%	2.0%	0.0%	-13.3%	?
COc1cc(NCCCC(C)N)c2ncccc2c1 (stereo not drawn)	0.849µM*	nt	?	0.262µM*	?	?
CCNC(=O)c1ccc(CSc2ccc(Cl)cc2)cc1	?	nt	-24.0%	4.65µM*	nt	?
COc1ccccc1CC1CC(=O)N(c2ccccc2)C1=O (stereo not drawn)	9.28µM*	nt	-3.8%	-2.4%	nt	5.6%
Cc1cc(C(=O)Nc2ccncc2)c2ccccc2n1	13.1µM*	nt	-21.3%	?	nt	-13.1%
CC(C)c1ccc(S(=O)(=O)/N=C2/C=C(Sc3ncn[nH]3)C(=O)c3ccccc32)cc1	?	11.2µM*	-16.9%	1.31µM*	?	2.51µM*
COc1ccc(Cl)c(S(=O)(=O)N2CCCC2)c1	nt	-7.9%	5.3%	-13.2%	0.0%	-4.9%
O=C(Nn1cc(C(=O)Nc2ccccc2F)c2ccccc2c1=O)c1cnccn1	?	-12.6%	nt	4.15µM*	-8.3%	-24.1%
O=C(NCc1ccc(F)cc1)c1cc(C(=O)C2CC2)c[nH]1	0.2%	-11.6%	1.4%	-16.3%	1.0%	1.6%
Cc1c(Cl)ccc2c(C(=O)Nc3cc(C(C)(C)C)on3)cc(-c3ccccn3)nc12	2.08µM*	i	12.6%	0.0%	4.7%	1.2%
O=C(CCl)N(CCc1ccccc1)CCc1ccccc1	?	i	-22.1%	11.7µM*	-9.6%	?
COc1cc2c(NC3CCN(C(C)C)CC3)nc(N3CCCN(C)CC3)nc2cc1OCCOCCN(C)C	nt	1.58µM*	nt	nt	1.78µM*	nt
Cc1cccc(CCNC(=O)CC2C(=O)NCCN2Cc2ccccc2C)n1 (stereo not drawn)	11.7µM*	i	21.0%	-53.9%	-5.7%	-3.5%
N[C@H](CS)C(=O)O	nt	-14.2%	nt	nt	-5.4%	nt
